From PubChem BioAssay (EPA / NIEHS) come the findings set out here.

Structures are written as SMILES. Activity calls are given as the source filed them. How the source made its calls: active means hit-call score of the fitted dose curve at least 0.9, where 1 is the maximum; inactive means score below 0.9.

Read-out in experiment [1]: Macrophage colony-stimulating factor (MCSF), CSF1 (gene 1435)
The experiment is described as follows: BSK_CASM3C_MCSF: BioMAP Diversity Plus: CASM3C Assay for Macrophage colony-stimulating factor (MCSF) Biomarker Activity (AID 2283044).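 Further: M-CSF protein amount quantified by ELISA after 24 h exposure.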 The conditions noted are these: primary human coronary artery smooth muscle cells; actives raise or lower the signal.

Read-out in experiment [2]: Low-density lipoprotein receptor (LDLR), LDLR (gene 3949)
The experiment is described as follows: BSK_CASM3C_LDLR: BioMAP Diversity Plus: CASM3C Assay for Low-density lipoprotein receptor (LDLR) Biomarker Activity (AID 2283045).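 Further: LDLR protein level on the cell surface quantified by ELISA.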 Conditions: primary human coronary artery smooth muscle cells; actives raise or lower the signal.

Read-out in experiment [3]: Monocyte Chemoattractant Protein-1 (MCP1), CCL2 (gene 6347)
The experiment is described as follows: BSK_CASM3C_MCP1: BioMAP Diversity Plus: CASM3C Assay for Monocyte Chemoattractant Protein-1 (MCP1) Biomarker Activity (AID 2283046).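 Further: MCP-1 level quantified by ELISA 24 h after dosing.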 Conditions: primary human coronary artery smooth muscle cells; actives raise or lower the signal.

A short description of experiment [4]: BSK_CASM3C_Proliferation: Cell Proliferation Assessment in the BioMAP Diversity Plus: CASM3C Assay (AID 2283047).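 Further: sulforhodamine B total protein stain as relative cell number at 560 nm; sub-confluent cells exposed 48 h before staining; fitted both ways against DMSO so gain or loss of cell number.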 Conditions: primary human coronary artery smooth muscle cells.
Read-out in experiment [5]: Monokine induced gamma interferon (MIG), CXCL9 (gene 4283)
The experiment is described as follows: BSK_CASM3C_MIG: BioMAP Diversity Plus: CASM3C Assay for Monokine induced gamma interferon (MIG) Biomarker Activity (AID 2283048).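 Further: MIG protein level measured by ELISA.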 Conditions: primary human coronary artery smooth muscle cells; actives raise or lower the signal.

Read-out in experiment [6]: serum amyloid A (SAA), SAA1 (gene 6288)
Description: BSK_CASM3C_SAA: BioMAP Diversity Plus: CASM3C Assay for serum amyloid A (SAA) Biomarker Activity (AID 2283049).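 Further: SAA protein level quantified by ELISA.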 The conditions noted are these: primary human coronary artery smooth muscle cells; actives raise or lower the signal.

The nature of experiment [7]: BSK_CASM3C_SRB: Viability Assessment in the BioMAP Diversity Plus: CASM3C Assay (AID 2283050).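 Further: cells exposed to compound for 24 h.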 The conditions noted are these: primary human coronary artery smooth muscle cells.
Read-out in experiment [8]: Thrombomodulin, THBD (gene 7056)
Description: BSK_CASM3C_Thrombomodulin: BioMAP Diversity Plus: CASM3C Assay for Thrombomodulin Biomarker Activity (AID 2283051).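 Further: thrombomodulin protein level measured by ELISA 24 h after dosing.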 The conditions noted are these: primary human coronary artery smooth muscle cells; actives raise or lower the signal.

Read-out in experiment [9]: Tissue Factor, F3 (gene 2152)
Description: BSK_CASM3C_TissueFactor: BioMAP Diversity Plus: CASM3C Assay for Tissue Factor Biomarker Activity (AID 2283052).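 Further: cell surface tissue factor protein level read by ELISA.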 The conditions noted are these: primary human coronary artery smooth muscle cells; actives raise or lower the signal.

Read-out in experiment [10]: Interferon-gamma inducible Protein 10 (IP10), CXCL10 (gene 3627)
Description: BSK_hDFCGF_IP10: BioMAP Diversity Plus: hDFCGF Assay for Interferon-gamma inducible Protein 10 (IP10) Biomarker Activity (AID 2283053). Conditions: primary human foreskin fibroblasts; actives raise or lower the signal. An outline of the steps:
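IP-10 levels, quantified by ELISA, are taken from human foreskin fibroblast cultures 24 h after chemical treatment, with DMSO serving as negative control and baseline for bidirectional analysis.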

Read-out in experiment [11]: Urokinase-type plasminogen activator receptor (uPAR), PLAUR (gene 5329)
Description: BSK_CASM3C_uPAR: BioMAP Diversity Plus: CASM3C Assay for Urokinase-type plasminogen activator receptor (uPAR) Biomarker Activity (AID 2283054).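 Further: cell-surface uPAR protein level quantified by ELISA.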 Conditions: primary human coronary artery smooth muscle cells; actives raise or lower the signal.

Read-out in experiment [12]: Vascular cell adhesion molecule 1 (VCAM1), VCAM1 (gene 7412)
Description: BSK_CASM3C_VCAM1: BioMAP Diversity Plus: CASM3C Assay for Vascular cell adhesion molecule 1 (VCAM1) Biomarker Activity (AID 2283055).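 Further: VCAM-1 protein level quantified by ELISA on the cells.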 Conditions: primary human coronary artery smooth muscle cells; actives raise or lower the signal.

Read-out in experiment [13]: Collagen III, COL3A1 (gene 1281)
Description: BSK_hDFCGF_CollagenIII: BioMAP Diversity Plus: hDFCGF Assay for Collagen III Biomarker Activity (AID 2283056). Conditions: primary human foreskin fibroblasts; actives raise or lower the signal. An outline of the steps:
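Human foreskin fibroblast primary cultures sampled 24 h after dosing; Collagen III quantified by ELISA. Signal fitted bidirectionally against DMSO baseline.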

Read-out in experiment [14]: Interleukin-8 (IL8), CXCL8 (gene 3576)
Description: BSK_hDFCGF_IL8: BioMAP Diversity Plus: hDFCGF Assay for Interleukin-8 (IL8) Biomarker Activity (AID 2283058). Conditions: primary human foreskin fibroblasts; actives raise or lower the signal. An outline of the steps: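 Primary human foreskin fibroblasts (hDFCGF system) dosed with chemical; IL-8 measured by ELISA 24 hours later. Bidirectional curve fitting relative to DMSO baseline; cytotoxicity tracked in parallel cultures by SRB total protein staining.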

The nature of experiment [15]: BSK_hDFCGF_Proliferation: Cell Proliferation Assessment in the BioMAP Diversity Plus: hDFCGF Assay (AID 2283059).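 Further: curves fitted for both rise and fall of signal versus DMSO baseline.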 The conditions noted are these: primary human foreskin fibroblasts. The procedure, abridged:
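Steps: dose primary human dermal fibroblasts (foreskin); […] fix in 10% TCA; stain with 0.1% SRB; read 560 nm; fit gain or loss of signal against DMSO.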

Read-out in experiment [16]: Macrophage colony-stimulating factor (MCSF), CSF1 (gene 1435)
The experiment is described as follows: BSK_hDFCGF_MCSF: BioMAP Diversity Plus: hDFCGF Assay for Macrophage colony-stimulating factor (MCSF) Biomarker Activity (AID 2283060). The conditions noted are these: primary human foreskin fibroblasts; actives raise or lower the signal. The procedure, abridged:
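Human foreskin fibroblast primary cultures; M-CSF measured by ELISA 24 hours after chemical dosing. Bidirectional fitting relative to DMSO, with overt cytotoxicity tracked by parallel SRB total-protein staining (0.1% SRB, 10% TCA fixation, 560 nm).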

A short description of experiment [17]: BSK_hDFCGF_SRB: Viability Assessment in the BioMAP Diversity Plus: hDFCGF Assay (AID 2283061).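 Further: cells exposed to compound for 24 h before the read.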 The conditions noted are these: primary human foreskin fibroblasts. An outline of the steps:
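Human foreskin fibroblasts in 96-well plates were treated 24 h. Total protein was measured by 0.1% SRB staining after 10% TCA fixation, read at 560 nm. Data were fitted bidirectionally against DMSO.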

Read-out in experiment [18]: Monokine induced gamma interferon (MIG), CXCL9 (gene 4283)
The experiment is described as follows: BSK_hDFCGF_MIG: BioMAP Diversity Plus: hDFCGF Assay for Monokine induced gamma interferon (MIG) Biomarker Activity (AID 2283063). The conditions noted are these: primary human foreskin fibroblasts; actives raise or lower the signal. The procedure, abridged:
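MIG/CXCL9 measured by ELISA 24 h after dosing primary human skin fibroblasts. Activity fitted in both directions against DMSO controls. Cytotoxicity was checked in parallel cultures by SRB staining read at 560 nm.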

Read-out in experiment [19]: Matrix Metallopeptidase 1 (MMP1), MMP1 (gene 4312)
The experiment is described as follows: BSK_hDFCGF_MMP1: BioMAP Diversity Plus: hDFCGF Assay for Matrix Metallopeptidase 1 (MMP1) Biomarker Activity (AID 2283064). Conditions: primary human foreskin fibroblasts; actives raise or lower the signal. The procedure, abridged:
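Primary human foreskin fibroblasts in the hDFCGF system were dosed with test chemical, and MMP1 was measured by ELISA 24 h later. Values come from bidirectional curve fitting against the DMSO baseline.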

Read-out in experiment [20]: Vascular cell adhesion molecule 1 (VCAM1), VCAM1 (gene 7412)
The experiment is described as follows: BSK_hDFCGF_VCAM1: BioMAP Diversity Plus: hDFCGF Assay for Vascular cell adhesion molecule 1 (VCAM1) Biomarker Activity (AID 2283065).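 On AC50: VCAM-1 protein level quantified by ELISA after 24 h chemical exposure.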 Conditions: primary human foreskin fibroblasts; actives raise or lower the signal. An outline of the steps:
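Human foreskin fibroblast primary cells dosed with chemical, VCAM-1 measured by ELISA at 24 h. Bidirectional curve fitting relative to DMSO as negative control/baseline.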

For orientation: AC50 means the midpoint of the concentration-response curve, whichever way the signal moves. As for `c1ccc2c(c1)ccc1ncccc12`, the outcome in [1], in experiment [2], in experiment [3], in experiment [4], in experiment [5] and in experiment [6] was inactive. Moreover, the result in experiment [7], in experiment [8], in experiment [9], in experiment [10], in experiment [11] and in experiment [12] was inactive. The outcome in experiment [13], in experiment [14], in [16], in [17], in experiment [18] and in experiment [19] was inactive. Further, the result in experiment [20] was inactive. In addition, in experiment [15], the concentration at half-maximal activity (AC50) is 20 µM (active).

Regarding `CCO[Si](C)(OCC)OCC`, the result in [1], in experiment [2], in experiment [3], in experiment [4], in experiment [5] and in [6] was inactive. Also, the result in [7], in [8], in [9], in experiment [10], in experiment [11] and in [12] was inactive. Moreover, the outcome in experiment [13], in experiment [14], in experiment [15], in [16], in experiment [17] and in experiment [18] was inactive. Also, the outcome in [19] and in [20] was inactive.

Take `COCc1c(C(C)C)nc(C(C)C)c(/C=C/[C@@H](O)C[C@@H](O)CC(=O)O)c1-c1ccc(F)cc1`: the outcome in experiment [1], in experiment [2], in experiment [3], in experiment [5], in experiment [6] and in [7] was inactive. Moreover, the outcome in [10], in experiment [11], in experiment [12], in [13], in experiment [16] and in experiment [18] was inactive. For the same molecule, the result in experiment [19] and in experiment [20] was inactive. Moreover, the AC50 is 0.056 µM (active) in experiment [4]; 0.00777 µM (active) in [8]; 0.00777 µM (active) in [9]; 0.0803 µM (active) in [15]; 0.32 µM (active) in [17].

With `C=CCOc1c(Br)cc(Br)cc1Br`, the AC50 in experiment [1] is 28.3 µM (active); in experiment [2], 20 µM (active); in experiment [3] it was 32.3 µM (active); in [4], 29.5 µM (active); in [6], 20 µM (active); in experiment [7] it was 30.4 µM (active). Moreover, the concentration at half-maximal activity (AC50) in experiment [9] is 16.9 µM (active); in experiment [10], 35.5 µM (active); in experiment [11], 33.5 µM (active); in [12], 32.3 µM (active); in experiment [13], 20 µM (active); in experiment [15], 10.3 µM (active). Also, the AC50 in [16] was 12.5 µM (active); in experiment [17] it was 25.7 µM (active); in experiment [18], 20 µM (active); in experiment [19] it was 30.3 µM (active); in [20], 33.1 µM (active). The result in experiment [5], in [8] and in [14] was inactive.

For `CC1OC1C1CCC2(C)OC2C1` (centres undefined), the outcome in [1], in experiment [2], in [3], in [4], in [5] and in experiment [6] was inactive. For the same molecule, the result in [7], in experiment [8], in experiment [9], in experiment [10], in experiment [11] and in experiment [12] was inactive. The result in experiment [14], in experiment [15], in [16], in [17], in experiment [18] and in experiment [19] was inactive. Besides, the outcome in experiment [20] was inactive. In addition, the AC50 in experiment [13] was 11.4 µM (active).
